# Data: paper PMC10668032, “Altered binding affinity of SIX1-Q177R correlates with enhanced WNT5A and WNT pathway effector expression in Wilms tumor”
# Over roughly 33,000 sequences, “e-score” has its median near -0.05; the highest 2% begin near 0.38. For the sample, the highest values were picked, then their nearest neighbours and some sequences at random.
# Molecular target: T1, SIX1-Q177R homeodomain (human, UniProt Q15475 108-198, Q177R)
# T1 sequence: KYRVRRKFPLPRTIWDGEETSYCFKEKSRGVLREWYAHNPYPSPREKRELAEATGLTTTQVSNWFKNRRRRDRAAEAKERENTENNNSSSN
# Experiment: universal protein binding microarray; Universal all-10-mer PBM (8x60K, AMADID 030236), 300 nM GST-tagged protein, Alexa Fluor 488 anti-GST; buffer, salt, pH and temperature not stated (as in Berger); high values mean tight binding
# Conditions: protein: ivt; tags: N-terminal GST; dsDNA, one strand shown
# Procedure, shortened: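 Homeodomains carrying a GST tag were produced by in vitro transcription/translation, then quantified by anti-GST western blot against a recombinant GST standard curve. Duplicate applications at 300 nM final concentration were made to universal 'all 10-mer' protein binding microarrays in 8×60K format. The Universal PBM Analysis Suite was used to express binding as 8-mer E-scores.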
row,Sequence,binding signal [E-score]
1,CAGCCGAC,0.196 ± 0.0242
2,TGTCGGAA,0.233 ± 0.0472
3,CCCATGGA,0.189 ± 0.033
4,AACGGGTG,0.314 ± 0.00327
5,CATGTACA,0.167 ± 0.0144
6,CACCCATG,0.34 ± 0.0139
7,AGCGGGTG,0.333 ± 0.0119
8,AGCGTGTC,0.393 ± 0.00925
9,CACTGTGA,0.177 ± 0.00305
10,GTGTCGTA,0.45 ± 0.0119
11,ATAGCGTG,0.159 ± 0.0173
12,CCCGACAC,0.45 ± 0.0155
13,CATACCCC,0.205 ± 0.0264
14,CCCCGCTA,0.199 ± 0.0313
15,ATTAACCC,0.187 ± 0.00393
16,TGGTGCAA,0.169 ± 0.0456
17,CGGGTGCA,0.238 ± 0.0106
18,CCCCGGAG,0.261 ± 0.00517
19,ACAAGGGG,0.185 ± 0.0199
20,ACCCCGCA,0.259 ± 0.0114
21,GATATCCC,0.193 ± 0.0406
22,AAACACAC,0.344 ± 0.0104
23,CCCCTACG,0.181 ± 0.00578
24,CACGTGGG,0.16 ± 0.0172
25,TGTAGAAA,0.225 ± 0.0216

row,Sequence,binding signal [E-score]
1,TATCAACA,0.288 ± 0.0159
2,GTGGAGTA,0.29 ± 0.0112
3,CACCCTAG,0.3472 ± 0.00144
4,CACCAGGC,0.336 ± 0.016
5,GGCACACC,0.351 ± 0.0301
6,CACGCGTA,0.184 ± 0.0106
7,GCAGGGTA,0.162 ± 0.00253
8,CCCGCCGC,0.184 ± 0.0289
9,AGGTGACA,0.251 ± 0.0589
10,CACGCGGG,0.241 ± 0.00761
11,ACACGCTG,0.389 ± 0.00589
12,AGGCACCA,0.178 ± 0.0251
13,ACACGTGC,0.383 ± 0.0133
14,CACGCACG,0.304
15,AAAGGGGT,0.162 ± 0.0302
16,AGTGTAAG,0.415 ± 0.026
17,GGAGGACA,0.246 ± 0.019
18,GGCGTTAC,0.154 ± 0.00446
19,GCACACGC,0.256 ± 0.0166
20,TGTAAGAA,0.294 ± 0.0277
21,GACCCCTC,0.26 ± 0.015
22,CGGGTACC,0.16 ± 0.0136
23,ATGGCCGA,0.155 ± 0.00984
24,CACTCGCA,0.264 ± 0.0114
25,AGAAACGG,0.152 ± 0.0193

row,Sequence,binding signal [E-score]
1,CAACGCCG,0.164 ± 0.00575
2,AGTGTAAT,0.413 ± 0.0369
3,ATACTCTC,0.158 ± 0.0315
4,ACCTAGAG,0.175 ± 0.0492
5,ACCCCTAT,0.172 ± 0.00706
6,ACACACAT,0.201 ± 0.0773
7,ACCGGAGT,0.25 ± 0.0191
8,TACACCTA,0.47 ± 0.00841
9,ACTCCGGA,0.204 ± 0.0189
10,GAGGGATC,0.213 ± 0.0344
11,AAAACACC,0.437 ± 0.0129
12,CACGGTCA,0.2431 ± 0.00219
13,CACACGCC,0.252 ± 0.0122
14,CGAACGGA,0.21 ± 0.0321
15,TGACGACA,0.212 ± 0.00725
16,CCGGGTAA,0.177 ± 0.0166
17,AGTACCCC,0.2867 ± 0.00256
18,CCCAGGTA,0.203 ± 0.0198
19,GGGGATAC,0.254 ± 0.0111
20,GATTAACA,0.162 ± 0.0238
21,GATACTCC,0.223 ± 0.00252
22,AGGGTGCG,0.226 ± 0.0208
23,AAGCGACA,0.229 ± 0.0424
24,GACACGCA,0.416 ± 0.0252
25,CTCCCCAA,0.28 ± 0.0223

row,Sequence,binding signal [E-score]
1,AGTTACAC,0.449 ± 0.0313
2,ACCCTACC,0.193 ± 0.0205
3,CGATCCCC,0.303 ± 0.0313
4,ACCGAACA,0.196 ± 0.0386
5,CACTGAGG,0.227 ± 0.0197
6,GGTGCCAA,0.187 ± 0.0523
7,AGGGACAC,0.402 ± 0.019
8,ACACAGCG,0.1958 ± 0.00148
9,ATATACCG,0.15 ± 0.0185
10,ACTCTCCC,0.163 ± 0.0151
11,CAAGGATA,0.184 ± 0.029
12,CTGCACAC,0.247 ± 0.0168
13,ACATGACA,0.179 ± 0.0207
14,TGTTATAA,0.267 ± 0.015
15,ACCCAGGC,0.162 ± 0.0568
16,ACACTGAA,0.349 ± 0.00868
17,ACCACGTC,0.182 ± 0.0198
18,CCTCACAC,0.279 ± 0.0153
19,GCACACCC,0.396 ± 0.0314
20,GGGTGGTA,0.194 ± 0.0128
21,GGGCACAC,0.284 ± 0.0218
22,TCACAACA,0.195 ± 0.0326
23,AGACACCG,0.468 ± 0.0126
24,CTGGATAC,0.222 ± 0.0101
25,AGGCACAC,0.203 ± 0.0019

row,Sequence,binding signal [E-score]
1,CCGGATCA,0.176 ± 0.0156
2,ACACCAGA,0.472 ± 0.00546
3,ACCTCGGA,0.175 ± 0.0387
4,ACCCCATA,0.249 ± 0.00713
5,ACACGCAT,0.383 ± 0.00385
6,ACGGGGTC,0.214 ± 0.0134
7,ACACGTAA,0.323 ± 0.00431
8,ATCCGAGG,0.1653 ± 0.000757
9,ACGGGATC,0.197 ± 0.0102
10,CACCACCC,0.3364 ± 0.00314
11,ACCTCTAC,0.151 ± 0.00402
12,ACCATACA,0.3199 ± 0.00166
13,GAGAATAC,0.194 ± 0.00365
14,GGAGTACA,0.246 ± 0.013
15,GGGGACAC,0.41 ± 0.0266
16,GGGGTGGA,0.159 ± 0.0262
17,CCCGAACA,0.1699 ± 0.00103
18,ACGGATCA,0.172 ± 0.0172
19,AGACACAC,0.316 ± 0.0332
20,GAGTACCC,0.173 ± 0.00951
21,CCCCTCAC,0.203 ± 0.0371
22,CGGGCGAC,0.215 ± 0.0122
23,GTACACCA,0.4849 ± 0.00112
24,CAGCACAC,0.269 ± 0.0132
25,TAACGCCA,0.16 ± 0.00152

row,Sequence,binding signal [E-score]
1,AGAACACT,0.344 ± 0.0153
2,ATCGAGGG,0.167 ± 0.00486
3,AGATACAC,0.424 ± 0.0151
4,ATCTACAC,0.404 ± 0.0153
5,GTTGTGTA,0.255 ± 0.0169
6,CACTACAC,0.443 ± 0.00461
7,CCGTGATC,0.165 ± 0.0407
8,CGGGTGTC,0.487 ± 0.00672
9,ACACCGGG,0.4843 ± 0.00112
10,ACCTAGGT,0.157 ± 0.0301
11,CGCGGGCA,0.276 ± 0.0364
12,ACTCCGCG,0.22 ± 0.00707
13,CCACGGGG,0.194 ± 0.0115
14,CTGCCCGC,0.163 ± 0.0123
15,CCGGGGTA,0.284 ± 0.00939
16,TACCGACA,0.166 ± 0.00446
17,ACTACACT,0.431 ± 0.0136
18,CCCGAGTC,0.171 ± 0.0123
19,CACCGGCG,0.244 ± 0.0186
20,TCTTGACA,0.167 ± 0.0124
21,GAGGGTGC,0.237 ± 0.0114
22,CTCAACAC,0.393 ± 0.0141
23,GACGACAC,0.429 ± 0.0137
24,GCGACCCC,0.212 ± 0.0261
25,GAGTGTCA,0.45 ± 0.0122

row,Sequence,binding signal [E-score]
1,GTATGATA,0.18 ± 0.0375
2,ACCCTGTG,0.207 ± 0.0277
3,ACACTGTG,0.381 ± 0.0114
4,ATGTTACA,0.177 ± 0.00778
5,ACACATAC,0.18 ± 0.0765
6,CGGTGTTA,0.4847 ± 0.00334
7,CCCTCGGA,0.19 ± 0.012
8,GAACACTC,0.374 ± 0.0139
9,CTTAACAC,0.435 ± 0.00897
10,CCTGATAC,0.202 ± 0.0295
11,GGAAGACA,0.155 ± 0.0119
12,CGCCGCAC,0.151 ± 0.00857
13,AGCACACC,0.38 ± 0.026
14,ACACCGAC,0.475 ± 0.00507
15,CCTACTCC,0.179 ± 0.0115
16,GGGGTAGA,0.194 ± 0.0142
17,GTTGGACA,0.245 ± 0.0116
18,TACACGCA,0.406 ± 0.0157
19,TACCCGTA,0.168 ± 0.00327
20,GACCCCCC,0.248 ± 0.0557
21,ACACCTTA,0.456 ± 0.00729
22,CTAACACC,0.478 ± 0.00653
